The record followed here is the OligoGym collection.
Further: reference of the scale not given here.

One assay addresses GAB3. As to the kind of experiment: pooled miR-30 sensor sort-seq; sequence = guide strand. Conditions: shRNA.
Consider TTTTGTGCTCTGGAGAGCCTGT, for which the sensor-assay potency score (higher = more potent) is -0.572.
For the sequence TTTCCTTGAATCGTTATGCTTT, the sensor-assay potency score (higher = more potent) was found to be 0.221.
For the sequence TTCCACACTGCACACTCGCTGA, the sensor-assay potency score (higher = more potent) is -0.565.
Sequence TTGAGATCTCTATTCACTGGGG had a sensor-assay potency score (higher = more potent) of 0.467.
Take TTTTCTATCTCCAATCTGGTGT: the sensor-assay potency score (higher = more potent) amounted to 0.0351.
The sequence TAGTACTCCAAGACATCGGGGT showed a sensor-assay potency score (higher = more potent) of 0.697.
Regarding TTGACCTGTGTTGACCATCAGT, the sensor-assay potency score (higher = more potent) was -0.72.

The next assay concerns the target GABBR1. The assay is described as above. Conditions: shRNA.
For TAGACAAATTGCACATGCCTAC, the sensor-assay potency score (higher = more potent) was -0.546.
TTCTCATCAACTATCCACTGGA showed a sensor-assay potency score (higher = more potent) of 0.124.
In turn, TTGGATAGCATGTTCTTCCCAG yielded a sensor-assay potency score (higher = more potent) of 0.0924.
On to TAGGTCCATCTGTCTATCCCAA, for which the sensor-assay potency score (higher = more potent) is -0.913.
Sequence TAGTTTCTCCACAAATTCCTGG showed a sensor-assay potency score (higher = more potent) of -0.496.
For TAGTACATGAATGCAATGGAGA, the sensor-assay potency score (higher = more potent) was -0.803.
Sequence ATGGTAGCAATCTTCTTCCAGC yielded a sensor-assay potency score (higher = more potent) of -1.28.
Take TTGTGAGTGTAGACTGAGGGTA: the sensor-assay potency score (higher = more potent) is -0.0666.
TTCTGTGACAAGGAGAGGGTGT yielded a sensor-assay potency score (higher = more potent) of 0.0904.
On the same count and under the same terms, with TCTTGGTGAACATGGAACCGTA the figure was -1.08; with TGGATCACACTTGCTGTCGTGG, -0.99.
Same read-out and setting: with TTTTCAAAGAGTTTCACGCGGG the figure was -0.189; with TTCAGCATGACAATCTCAGTTG, -0.723.
The same measure, in the same setting: then TTGAGATTCGGGGAGATCCTTC, with -0.396; and TGAGGTTCCACATCCTAGCAGC, with -0.132.
In turn, TTCTCCTTCTCCAACAGCCGGG registered a sensor-assay potency score (higher = more potent) of -0.705.
TAGCCAATCTTCTTGTAGCTGC yielded a sensor-assay potency score (higher = more potent) of -0.0319.
The sequence TAGTCCGGCAGGATGTCCCTGC came in with a sensor-assay potency score (higher = more potent) of -0.16.
Turning to TCCTTCTTTGTGAAGACCGTGT, the sensor-assay potency score (higher = more potent) is -0.749.
For TTGTTGTTGGTCGATGACCCTG, the sensor-assay potency score (higher = more potent) was -1.05.
As for TAAGACTTGGAGCAGATTCGGA, the sensor-assay potency score (higher = more potent) is -0.862.

The next assay addresses GABRA1. The description is as above. The note with it: shRNA.
TACAATGAGCAACTGCACCTTT came in with a sensor-assay potency score (higher = more potent) of 0.167.
The sequence TTGTGAGAGAATCACTGTCATT came in with a sensor-assay potency score (higher = more potent) of -1.6.
Sequence TCTTCTGCTACAACCACTGAGC displayed a sensor-assay potency score (higher = more potent) of -0.0993.
Still for that read-out and setting: then TAAACAACTTCTGCTCTTGTAT, with -0.033.
Still for that read-out and setting: then TCTGCTACAACCACTGAGCGTG, with -0.543; and TAGCTTGTGAAATTTAGGCAGG, with -0.747.
Consider TACATCTATTGTATATTCCATA, for which the sensor-assay potency score (higher = more potent) was -0.691.
Turning to TATATCATTGGATAGCAGCTTT, the sensor-assay potency score (higher = more potent) is -0.213.
On to TATTTATCTCTAAAACATCTGG, for which the sensor-assay potency score (higher = more potent) is -0.271.
On the same count and under the same terms, then TTTTCTTGTATCTTTGAACCAT, with 0.355; and TATATATCTACAAATGACCTAG, with 0.243.
